Compound activity as filed in PubChem BioAssay.
HT1080-NT tox: qHTS for induction of synthetic lethality in tumor cells producing 2HG: qHTS for the HT-1080-NT fibrosarcoma cell line; HT-1080-NT fibrosarcoma viability, CellTiter-Glo ATP luminescence, 48 h; Potency, µM (series often up to 46.1 µM), for the others: at the top dose activity, negative = less viability, usual class: cytotoxic; hit rate 1.6% among 360,000;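 further: NT is the 2HG producing partner of a matched IDH1 knockdown line; potency means the concentration at half of the fitted maximal effect; 0% = DMSO-treated cells and -100% = media-only wells without cells; nearly all actives have a fitted effect of over 55% in size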
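A 48-hour cytotoxicity screen used HT-1080-NT cells plated 2 hours before compound delivery. ATP-based CellTiter-Glo luminescence measured viability, normalized to DMSO and no-cell controls.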
IL-1B inflam inh: qHTS for Inhibitors of Inflammasome Signaling: IL-1-beta AlphaLISA Primary Screen | THP-1 LPS/ATP IL-1B secretion, AlphaLISA, 16 h; stronger effect = lower value | activity change, % at 57.5 µM | hit rate 4.7% among 360,000 | AID 743279, 2014; in the data active means activity change below about -50%; inconclusive means mostly about -30% to -49%
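Secreted IL-1B measured by AlphaLISA bead assay after 16 h compound exposure of THP-1 cells; compounds (final up to 57.5 uM) added 1 h before LPS (250 ng/mL) and ATP (1.25 mM) stimulation; lower signal means less secretion.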
HT1080 IDH1KD tx: qHTS for induction of synthetic lethality in tumor cells producing 2HG: qHTS for the HT-1080-IDH1KD cell line; HT-1080 IDH1 knockdown viability, ATP luminescence, 48 h; Potency, µM (highest dose often 46.1 µM), inactives show at the highest dose activity, negative = toxicity, usual class: cytotoxic; hit rate 2% among 360,000; AID 686971, 2013;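 further: potency means the concentration at half of the fitted maximal effect; 0% = DMSO wells and -100% = cell-free medium wells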
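Assay cells: HT-1080 with IDH1 knockdown, 750 per well, RPMI/5% FBS. Exposure: 48 h at 37 °C following 2 h pre-incubation. Read: CellTiter-Glo luminescence; fitted concentration-response, curve class assigned.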
TDP1 cell CPT: qHTS for Inhibitors of human tyrosyl-DNA phosphodiesterase 1 (TDP1): qHTS in cells in presence of CPT; chicken DT40 Tdp1-/-;hTDP1 cells + 20 nM CPT, ATP luminescence, 48 h; Potency, µM (doses to about 46.2 µM), without a hit: at the top dose activity change, negative = growth inhibition, actives largely listed as inhibitors; hit rate 12% among 420,000; further: potency means the concentration at half of the fitted maximal effect; nearly all actives have a fitted effect of over 55% in size
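Chicken DT40 Tdp1-/- cells complemented with human TDP1, 400 cells/well, exposed to compounds plus 20 nM camptothecin for at least 48 h at 37 C; viability read as ATP content by CellTiter-Glo luminescence.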
DT40 TDP1 no CPT: qHTS for Inhibitors of human tyrosyl-DNA phosphodiesterase 1 (TDP1): qHTS in cells in absence of CPT; Potency, µM (top dose mostly 46.2 µM), for the others: at the highest dose activity change, negative = growth inhibition, hits mostly inhibitors; hit rate 15% among 420,000; DT40 Tdp1-/- hTDP1 cells, no CPT, ATP luminescence, 48 h; further: potency means the concentration at half of the fitted maximal effect; nearly all actives have a fitted effect of over 55% in size
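Luminescent ATP content (CellTiter-Glo) served as the growth readout. Knockout chicken DT40 cells expressing human TDP1 were exposed to compounds without camptothecin for a minimum 48 hr at 37 °C.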
Numbers without * were called inactive; [ ] = another dose, or the depositor's remark. Shown are actives, neighbours in structure and some others; about 19% of the full set was active somewhere. Unless noted, the call rests on the fitted dose curve; in most records, active means well fitted curve in the direction sought with a large enough effect; inconclusive means small, poorly fitted or top-dose-only effect, or another doubt; inactive means no such curve, though single readings can be large; an effect the other way counts as inactive or inconclusive. Unless noted, on the % scale 0 is the no-effect control and ±100 the full control effect.

For Cc1oc(-c2cccc(Cl)c2)nc1CS(=O)(=O)CC(=O)NC(C)CCc1ccccc1 (stereo unspecified) the results were TDP1 cell CPT -30% and DT40 TDP1 no CPT inconclusive.
For CCOc1ccc(Oc2ccc(Cl)cc2NC(=O)C2=COCCO2)cc1 the results were HT1080-NT tox 0%, IL-1B inflam inh inconclusive, HT1080 IDH1KD tx -4%, TDP1 cell CPT inconclusive and DT40 TDP1 no CPT inconclusive.
CCc1ccc(CNC(=O)CCS(=O)(=O)Cc2ccc(C)cc2)cc1 was read as HT1080-NT tox -1%, IL-1B inflam inh 4, HT1080 IDH1KD tx -1%, TDP1 cell CPT -18% and DT40 TDP1 no CPT 22%.
`COc1ccc2c(c1)OC(=O)CC2c1cc(OC)c(OC)c(OC)c1` (stereo unspecified) gave HT1080-NT tox inconclusive, IL-1B inflam inh 79, HT1080 IDH1KD tx 15µM*, TDP1 cell CPT inconclusive and DT40 TDP1 no CPT inconclusive.
Screening CC(C)(C)[C@@H]1COC(=O)[C@H](Cc2ccc(F)cc2)CC/C=C\C[C@@H](CC(=O)NCCO)C(=O)N1 returned HT1080-NT tox 6%, IL-1B inflam inh 0, HT1080 IDH1KD tx 5%, TDP1 cell CPT inconclusive and DT40 TDP1 no CPT inconclusive.
Screening Cc1cccc(-n2c(=O)c3ccccc3n(Cc3ccccc3)c2=O)c1 returned TDP1 cell CPT 23µM* and DT40 TDP1 no CPT inconclusive.
For CCOC(=O)C1(Cc2cccc(OC)c2)CCN(CC2CC=CCC2)CC1 (stereo unspecified) the results were HT1080-NT tox -20%, IL-1B inflam inh 33, HT1080 IDH1KD tx -11%, TDP1 cell CPT inconclusive and DT40 TDP1 no CPT 23µM*.
Screening O=C(c1ccc(S(=O)(=O)N2CCCCC2)cc1)N1CCN=C1SCc1cccnc1 returned HT1080-NT tox 1%, IL-1B inflam inh 1, HT1080 IDH1KD tx 2%, TDP1 cell CPT 16µM* and DT40 TDP1 no CPT inconclusive.
For Cc1cc(-c2ccnc(-n3ncc(C(=O)NCc4cccnc4)c3C3CC3)n2)c(C)s1 the results were TDP1 cell CPT -12%[9.04 µM] and DT40 TDP1 no CPT inconclusive.
COc1cccc(C2c3c(-c4ccccc4O)n[nH]c3C(=O)N2CCc2ccc(OC)c(OC)c2)c1 (stereo unspecified) was read as TDP1 cell CPT 15µM* and DT40 TDP1 no CPT 18µM*.
CC1=C(c2ccc(C)c(C)c2)S(=O)(=O)N=C1N1CCC(C(=O)NCc2ccccc2C)CC1 was read as TDP1 cell CPT -6% and DT40 TDP1 no CPT -21%.
CCCCCc1c(-c2cccc(F)c2)ncn1CCc1ccccc1OC was read as HT1080-NT tox inconclusive, IL-1B inflam inh 0, HT1080 IDH1KD tx inconclusive, TDP1 cell CPT 23µM* and DT40 TDP1 no CPT 18µM*.
For O=C1/C(=C/N(C(=O)c2ccco2)c2ccc(Br)cc2)Sc2ccccc21 the results were HT1080-NT tox inconclusive, IL-1B inflam inh -14, HT1080 IDH1KD tx inconclusive, TDP1 cell CPT inconclusive and DT40 TDP1 no CPT 15µM*.
For COc1cc2c(cc1NC(=O)CCC(=O)O)oc1ccccc12 the results were HT1080-NT tox 8%, IL-1B inflam inh 14, HT1080 IDH1KD tx 8%, TDP1 cell CPT 9% and DT40 TDP1 no CPT -19%.
COc1ccc([C@@H]2[C@@H]3C(=O)N(C(C)(C)C)C(=O)[C@@H]3[C@]3(Cc4ccccc4)C(=O)N(c4ccc(OC)cc4)C(=O)N23)cc1 was read as HT1080-NT tox 8%, IL-1B inflam inh 2, HT1080 IDH1KD tx 14%, TDP1 cell CPT -3% and DT40 TDP1 no CPT -13%.
Cc1ccc2nc(Nc3nc(CSc4nnc(C)s4)cc(=O)[nH]3)nc(C)c2c1 was read as HT1080-NT tox 0%, IL-1B inflam inh -88*, HT1080 IDH1KD tx 1%, TDP1 cell CPT inconclusive and DT40 TDP1 no CPT 15µM*.
For COc1ccc(C2CCCN2CC(O)COc2ccccc2C(C)C)cc1 (stereo unspecified) the results were HT1080-NT tox 21µM*, IL-1B inflam inh inconclusive, HT1080 IDH1KD tx 21µM*, TDP1 cell CPT 23µM* and DT40 TDP1 no CPT 13µM*.
Cc1cc(C)c2c(c1)N[C@H](c1cccs1)[C@@H]1CCO[C@H]21 was read as HT1080-NT tox 9%, IL-1B inflam inh -15, HT1080 IDH1KD tx 9%, TDP1 cell CPT -21% and DT40 TDP1 no CPT inconclusive.
`COc1ccc(NS(=O)(=O)c2ccc(N3CCCC3)c(NC(=S)Nc3ccc(SC(F)F)cc3)c2)cc1` gave HT1080-NT tox -1%, IL-1B inflam inh -20, HT1080 IDH1KD tx -26%, TDP1 cell CPT 18µM* and DT40 TDP1 no CPT 18µM*.
O=C(NN=Cc1c(F)c(F)c(F)c(F)c1F)c1ccc(NS(=O)(=O)c2cccs2)cc1 was read as HT1080-NT tox -1%, IL-1B inflam inh -99*, HT1080 IDH1KD tx -3%, TDP1 cell CPT inconclusive and DT40 TDP1 no CPT inconclusive.
CC1(c2ccccc2)CC(C)(C)N(C(=O)c2ccccc2Cl)c2ccccc21 (stereo unspecified) was read as TDP1 cell CPT 6.5µM* and DT40 TDP1 no CPT 5.2µM*.
Screening O=C(NCc1cccs1)C1Cc2c(-c3ccc(Cl)cc3)ccnc2O1 (stereo unspecified) returned HT1080-NT tox inconclusive, IL-1B inflam inh 51, HT1080 IDH1KD tx 2.1µM*, TDP1 cell CPT 1.5µM* and DT40 TDP1 no CPT 1.8µM*.
COCCN1C(=O)N(c2cccc(C)c2)C(=O)C1CC(=O)Nc1cc(OC)cc(OC)c1 (stereo unspecified) was read as HT1080-NT tox 3%, IL-1B inflam inh 43, HT1080 IDH1KD tx 3%, TDP1 cell CPT 8% and DT40 TDP1 no CPT 1%.
Cn1nc([N+](=O)[O-])c(C(C#N)c2nc3ccccc3n2C)c(Cl)c1=O (stereo unspecified) was read as HT1080-NT tox -27%, IL-1B inflam inh -8, HT1080 IDH1KD tx -23%, TDP1 cell CPT inconclusive and DT40 TDP1 no CPT 23µM*.
For COc1ccc(/C=C/c2onc(C)c2S(=O)(=O)N2CCC(C(=O)N3CCC(C)CC3)CC2)cc1 the results were HT1080-NT tox -26%, IL-1B inflam inh inconclusive, HT1080 IDH1KD tx -25%, TDP1 cell CPT 16µM* and DT40 TDP1 no CPT 16µM*.
For Nc1c2c(nc3sc4c(c13)CCCC4)-c1ccccc1CC2 the results were HT1080-NT tox inconclusive, IL-1B inflam inh -88*, HT1080 IDH1KD tx 18µM*, TDP1 cell CPT -20% and DT40 TDP1 no CPT inconclusive.
`O=C1c2ccccc2C(=O)N1CCCCN(C(=O)c1ccco1)c1ccc(Cl)cc1` gave HT1080-NT tox 2%, IL-1B inflam inh -13, HT1080 IDH1KD tx 0%, TDP1 cell CPT inconclusive and DT40 TDP1 no CPT inconclusive.
Screening Cc1ccc(-n2nc3ccc(NC(=O)c4ccc5c(c4)OCO5)cc3n2)cc1 returned HT1080-NT tox -1%[9.24 µM], IL-1B inflam inh 11, HT1080 IDH1KD tx inconclusive, TDP1 cell CPT inconclusive and DT40 TDP1 no CPT inconclusive.
COc1ccc(N(CC(=O)NCc2ccc(Cl)cc2)S(=O)(=O)c2c(C)n[nH]c2C)cc1 was read as HT1080-NT tox 0%, IL-1B inflam inh -9, HT1080 IDH1KD tx -8%, TDP1 cell CPT 2% and DT40 TDP1 no CPT -16%.
